PINK1 modulator = changes PINK1 expression. PINK1 immunofluorescence, high-content cytometry, 24 h. Potency, µM (doses to about 76.6 µM), inactives show top-dose activation (PINK1 increase), hits mostly activators. 410,000 tested, 0.2% active; active means well fitted activation curve with a large enough effect; inconclusive means small, poorly fitted or top-dose-only effect; cell line not stated here; further: % of control where 0% means no effect; nearly all actives have a fitted effect of over 65% in size
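Fluorescence from anti-PINK1 antibody, together with nuclear and cell stains, was scanned on a laser-scanning cytometer. Before staining, stable-line cells were incubated 24 hours with compounds at 5 concentrations; primary antibody 12 h at 10 degrees C.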
MCF10A rereplic = inducers of DNA re-replication in MCF 10A breast cells; Potency, µM (series often up to 46.1 µM), without a hit: at the highest dose activity, positive = re-replication, usual class: activators; MCF 10A DNA re-replication, Hoechst nuclear intensity, 48 h; AID 624296; 350,000 tested, 2.9% active; further: % of control where 0% means no effect; nearly all actives have a fitted effect of over 50% in size
KB-V1 MDR tox = kills drug-selected multidrug resistant KB-V1 cells. Potency, µM (series often up to 46.1 µM), hits mostly cytotoxic. 400,000 tested, 3.4% active. KB-V1 MDR cells viability, CellTiter-Glo, 72 h; further: on the % scale 0 is the no-effect control and ±100 the full control effect; nearly all actives have a fitted effect of over 60% in size
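KB-V1 MDR subline cells in DMEM (phenol-red free, 10% FBS) exposed to compounds in qHTS concentration series for 72 h at 37 degrees C. Viability read by CellTiter-Glo luminescence; concentration-effect curves fitted after normalization and correction.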
SW480 rerep = induces DNA re-replication in SW480 colon adenocarcinoma cells. SW480 DNA re-replication, Hoechst DNA content imaging, 48 h. Potency, µM (doses to about 46.1 µM), inactives show at the top dose re-replication activation, most hits filed as activators. 340,000 tested, 1.8% active. AID 624297; further: % of control where 0% means no effect; nearly all actives have a fitted effect of over 55% in size
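First, 250 cells per well were seeded. Next, compound or vehicle (23 nL) was pinned in, plates sat 48 hr at 37 C. Finally Hoechst was added for 40 min before fluorescence scanning.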
KB-3-1 cytotox = KB-3-1 parental cell cytotoxicity | Potency, µM (highest dose often 46.1 µM), hits mostly cytotoxic | KB-3-1 viability, CellTiter-Glo ATP luminescence, 72 h | 400,000 tested, 1.4% active; further: on the % scale 0 is the no-effect control and ±100 the full control effect; nearly all actives have a fitted effect of over 60% in size
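Using CellTiter-Glo luminescence, growth of non-resistant KB-3-1 adenocarcinoma cells is assessed 72 h after pin-tool compound addition at 37 °C. Normalized responses across the concentration series yield fitted curves.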
12-LOX inh = inhibitors of human 12S-lipoxygenase ALOX12; purified 12hLO, xylenol orange hydroperoxide absorbance; Potency, µM (series often up to 108 µM), for inactives: at the top dose activity change, negative = inhibition, actives largely listed as inhibitors; 580,000 tested, 1.1% active; AID 1671190; further: on the % scale 0 is the no-effect control and ±100 the full control effect
Target sequence (P18054 whole entry, looked up): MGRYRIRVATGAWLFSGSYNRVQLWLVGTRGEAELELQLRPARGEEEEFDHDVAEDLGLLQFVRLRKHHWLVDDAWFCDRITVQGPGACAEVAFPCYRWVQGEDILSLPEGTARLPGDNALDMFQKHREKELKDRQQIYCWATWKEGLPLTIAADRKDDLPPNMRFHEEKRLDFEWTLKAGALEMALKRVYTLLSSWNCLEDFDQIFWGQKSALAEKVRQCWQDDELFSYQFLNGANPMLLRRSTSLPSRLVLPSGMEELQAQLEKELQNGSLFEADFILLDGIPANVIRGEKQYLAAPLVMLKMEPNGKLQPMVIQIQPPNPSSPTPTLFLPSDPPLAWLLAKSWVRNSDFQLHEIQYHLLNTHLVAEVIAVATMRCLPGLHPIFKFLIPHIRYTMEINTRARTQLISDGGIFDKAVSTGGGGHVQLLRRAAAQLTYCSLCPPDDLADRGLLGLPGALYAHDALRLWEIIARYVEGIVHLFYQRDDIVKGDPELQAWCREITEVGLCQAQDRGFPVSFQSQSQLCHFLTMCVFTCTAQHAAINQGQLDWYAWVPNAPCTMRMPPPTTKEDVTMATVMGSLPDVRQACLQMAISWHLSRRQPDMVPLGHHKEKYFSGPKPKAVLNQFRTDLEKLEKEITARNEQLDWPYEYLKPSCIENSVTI
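Hydroperoxide product was detected by ferrous iron/xylenol orange as the 573 to 405 nm absorbance ratio. Arachidonic acid at 40 uM (final) was turned over for 30 min at room temperature by 150 nM human 12hLO, pH 7.0 Hepes buffer, after 15 min compound preincubation.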
The depositor's hits bear a star; i = inactive; ? = inconclusive; . = no result shown; ! = a repeat was not active; [ ] = remark or other dose. Only some compounds are listed: those with a hit (about 5.8% of all), similar ones and a draw of the others. Unless noted, the call rests on the fitted dose curve; in most records, active means well fitted curve in the direction sought with a large enough effect; inconclusive means small, poorly fitted or top-dose-only effect, or another doubt; inactive means no such curve, though single readings can be large; an effect the other way counts as inactive or inconclusive. Potency means the concentration at half of the fitted maximal effect.

SMILES | PINK1 modulator | MCF10A rereplic | KB-V1 MDR tox | SW480 rerep | KB-3-1 cytotox | 12-LOX inh
CN(C(=O)Cc1cccc2cccnc12)C1CCS(=O)(=O)C1 (stereo unspecified) | . | . | . | . | . | 1.3%
CC(C)c1ccc(OCC(=O)Nc2ccc3oc(-c4cccnc4)nc3c2)cc1 | . | . | . | . | . | -22.0%
COc1cc(NS(C)(=O)=O)ccc1Nc1c2ccccc2nc2ccccc12 | -1.2% | ? | 18.4µM* | 0.15µM* | ? | ?
COC(=O)c1cc(-c2ccc(OC)cc2)nc2ccc(C)cc12 | . | . | . | . | . | 1.7%
CC1CCCCC1NC(=O)c1cc2c(=O)n3ccccc3nc2n1C (stereo unspecified) | 6.3% | -3.2% | i | ? | i | 18.3%
C=C(C)C(=O)Nc1nnc(-c2cccs2)s1 | -0.4% | 10.3µM* | i | 19.0% | i | 4.5%
Cc1csc(NC(=O)CSc2ccc(-c3ccccc3)nn2)n1 | -1.6% | 7.9% | 23.1µM* | -7.0% | i | .
COc1ccc(S(=O)(=O)NCCN2CCOCC2)cc1Br | 0.0% | 2.7% | i | 5.2% | ? | -0.6%
COc1ccccc1OCC(=O)NC1CCCCCCC1 | 7.3% | 27.5% | 20.6µM* | 2.7% | ? | -1.0%
Cc1ccc2nc3c(cc(C(=O)NCC4CCCO4)c(=N)n3C(C)C)c(=O)n2c1 (stereo unspecified) | 3.8% | . | i | . | i | ?
Cc1ccc(NC(=O)C2CCCN(c3ncnc4onc(C)c34)C2)c(Cl)c1 (stereo unspecified) | 1.0% | . | ? | . | 2.59µM* | 6.2%
COc1ccccc1/C=N/NC(=O)c1cc2c(ccc3ccccc32)o1 | 0.1% | ? | i | ? | ? | 0.2%
COc1cc(CNc2ccc(N3CCN(C(C)=O)CC3)cc2)ccc1OCc1ccccc1 | 5.7% | 9.0% | 7.31µM* | 1.8% | ? | ?
O=C(COC(=O)c1c2c(nc3ccccc13)/C(=C\c1ccco1)CC2)NC1CCCC1 | 2.3% | ? | . | 6.51µM* | . | 7.08µM*
COc1ccc(NC2CCCN(C(=O)C(C)(C)c3ccccc3)C2)cc1 (stereo unspecified) | . | . | . | . | . | -2.3%
Cc1c(C(=O)N2CCc3ccccc3C2)oc2ccc(S(=O)(=O)N3CC(C)CC(C)C3)cc12 (stereo unspecified) | 0.0% | 25.5% | ? | ? | 23.1µM* | -9.2%
CCc1ccccc1N(CC)C(=O)C1CCN(c2ncnc3c2nc2n3CCCCC2)CC1 | 0.6% | 23.1µM* | ? | ? | ? | -2.9%
CSc1cccc(CN2CCCC(C(=O)Nc3cccc(-n4cccn4)c3)C2)c1 (stereo unspecified) | 2.2% | ? | . | 16.4µM* | . | ?
O=C(c1ccoc1)N1CCN(c2cc(-c3ccco3)nc3cc(-c4ccccc4)nn23)CC1 | 0.4% | . | ? | . | ? | ?
CCN(C(=O)CSc1nnc(-c2cc(OC)c(OC)c(OC)c2)o1)c1ccccc1 | 4.0% | . | ? | . | i | -26.6%
COc1ccc(CC(=O)NC(C)c2nnc(SCc3ccc(Cl)cc3Cl)n2C)cc1 (stereo unspecified) | . | . | . | . | . | 16.9%
OC(CNC1CCCCCC1)COc1cccc2ccccc12 (stereo unspecified) | -0.7% | 25.5% | 20.6µM* | 18.4µM* | ? | ?
Fc1ccccc1CC1CCN(CC2[C@H]3CNC[C@@H]23)CC1 (stereo partly specified) | . | . | . | . | . | -20.9%
Cc1ccc(C(=O)Nc2c(-c3cccs3)nc3cc(C)ccn23)cc1 | 4.3%[38.3 µM] | 0.1% | i | -3.8% | i | -4.6%
C[n+]1c2n(c3ccccc31)N=C(c1cc(C(C)(C)C)c(O)c(C(C)(C)C)c1)CS2 | -1.9% | 16.4µM* | i | ? | 4.11µM* | 28.2µM*
SMILES | PINK1 modulator | MCF10A rereplic | KB-V1 MDR tox | SW480 rerep | KB-3-1 cytotox | 12-LOX inh
CCOc1ccc(-n2nnc(C(=O)Nc3cccc(C)c3C)c2N)cc1 | . | . | . | . | . | 50.6%
CNC(=O)NC(=O)C(C)Sc1nc(C2CC2)nc2ccccc12 (stereo unspecified) | . | . | . | . | . | -67.5%
CCC(c1nnnn1C(C)(C)C)N1CCN(c2cc(Cl)ccc2C)CC1 (stereo unspecified) | 2.5% | 13µM* | i | ? | i | 0.0%
O=C1CC(c2ccccc2)CC(O)=C1C=NC1CCCCCC1 (stereo unspecified) | -2.6%[38.3 µM] | -6.6% | i | -4.3% | i | 15.5%
COc1ccc(OC)c(NC(=O)c2cc3c(OC)c(OC)c(OC)cc3[nH]2)c1 | . | . | . | . | . | 15.5%
O=C(COc1ccccc1Cl)Nc1ccc(N2CCCC2)cc1 | 4.9% | ? | i | 16.4µM* | i | 402.7%
CCSc1nnc(NC(=O)c2nc(S(=O)(=O)Cc3ccc(F)cc3)ncc2Cl)s1 | -1.7% | 26.8% | i | ? | ? | -6.5%
Cc1cc(NC(=O)CSCc2nc(-c3cccc(F)c3)oc2C)no1 | 0.2% | 0.9% | i | -4.1% | i | 44.2%[57.4 µM]
CCOC(=O)c1oc2ccc(S(=O)(=O)N3CCOCC3)cc2c1C | -7.5%[38.3 µM] | -2.4% | i | -11.3% | i | 16.9%
CCn1c(-c2ccc(C(C)(C)C)cc2)n[nH]c1=S | 2.2% | 5.5% | i | 4.8% | i | 15.8µM*
O=C1CCSc2c1cccc2C(=O)NCC1CCN(Cc2ccc(Cl)cc2)CC1 | . | . | . | . | . | -25.2%
CCOc1ccc(-n2c(SC(C)C)nc3c(c2=O)SCC3)cc1 | -3.0% | 19.0% | 2.91µM* | 13.9% | i | 0.0%
COc1cccc(CNC(=O)N2c3ccccc3CC2c2noc(C3CCOCC3)n2)c1 (stereo unspecified) | . | . | . | . | . | 52.6%
COC(=O)c1ccc(COc2ccccc2/C=C(\C#N)C(=O)Nc2c(C)cc(C)cc2C)cc1 | ? | 5.8µM* | 16.4µM* | 8.2µM* | 11.6µM* | -5.6%
C/C(=N\NC(=O)c1c(Cl)c(C)nn1C)c1ccc(NC(=O)C2CCC2)cc1 | 2.4% | ? | 3.26µM* | 1.84µM* | 1.03µM* | -0.8%
CCN(CC)C(=O)[C@H]1C[C@H](CC(=O)NCC23CC4CC(CC(C4)C2)C3)C(=O)N2CCc3c([nH]c4ccc(Cl)cc34)[C@]12C | ? | 3.2% | ? | 14.6µM* | i | ?
COc1ccc2c(c1)c(C)cc[n+]2Cc1ccccc1 | 1.0% | 0.0% | i | -11.6% | 8.2µM* | 8.7%
COc1ccc(CCNC(=O)CSc2nnc(-c3ccccc3)o2)cc1OC | -0.3% | -0.2% | 20.6µM* | -11.8% | i | -15.4%
Oc1ccc(/C=N/N=C(c2ccccc2)c2ccccc2)c(O)c1O | -0.7% | 20.6µM* | i | -2.1% | ? | 39.8µM*
CSCCC(NC(N)=O)C(=O)Nc1ccc2ccccc2c1 (stereo unspecified) | 3.7% | -3.4% | i | -6.2% | i | -1.8%
CCn1cc(Br)c(C(=O)Nc2cc(C(F)(F)F)ccc2Cl)n1 | . | . | . | . | . | 45.3%
O=C(/C=C/c1ccc(Br)cc1)NCCCn1ccnc1 | -0.1% | 20.3% | i | -3.4% | i | 1.3%
O=C(CN1CCC2(CC1)OCCO2)Nc1cc(Cl)ccc1Cl | . | . | . | . | . | 10.8%

Compound activity from PubChem.
